This passage reports outcome and Potency results from PubChem BioAssay (NCATS).

The structures appear in SMILES notation. Records with an inconclusive call do not appear. The source made the active and inactive calls. Unless noted, calls come from the whole dose curve; as a rule, active = well fitted curve in the direction sought with a large enough effect; inconclusive = small, poorly fitted or top-dose-only effect, or another doubt; inactive = no such curve, though single readings can be large; an effect the other way counts as inactive or inconclusive. Peptide text beside a SMILES is read from it.

A short description of assay [1]: qHTS Assay for Identification of Small Molecule Inducers of Hypoxia Response (AID 2120; active = well fitted curve in the direction sought with a large enough effect in the signal ratio, with a control signal flat, not every such curve was filed as active; the % refers to the signal ratio). The procedure, abridged:
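HRE-bla ME-180, 2500 cells/well, 0.5% dialyzed FBS medium; cpd titration, 17 h 37 degrees C; CCF4 2.5 h RT; Ex 405, Em 460/530 ratio -> %Activity, AC50.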
(qHTS replaces the single test concentration by a dilution series.)

In assay [2] the target is Ferritin light chain (Equus caballus) (UniProt P02791). The assay is described as follows: qHTS Validation Assay for Identification of Novel General Anesthetics (AID 2323). Note: series mostly up to about 77 µM. The procedure, abridged: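 Horse-spleen apoferritin (10 uM) in PBS with 50% saturated 1-aminoanthracene; compounds pin-transferred, 10 min at room temperature. Fluorescence read at 380/535 nm, normalized to free 1-AMA and 1-AMA/apoferritin values; four-parameter Hill fit.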

The target in assay [3] is ATP-dependent DNA helicase Q1 (Homo sapiens) (UniProt P46063). The assay is described as follows: qHTS Validation Assay for Inhibitors of RecQ-Like Dna Helicase 1 (RECQ1) (AID 2353). Summed up: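 RECQ1T1 50 nM; forked duplex (20 bp + 30-nt ss tails) 200 nM, ATP 2 mM final; pH 8.0, 2 mM MgCl2, 2.5 ug/ml poly(dI-dC); 15 min compound preincubation; discontinuous kinetic read over 2 h at RT.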

For assay [4], the target named is RecQ-like DNA helicase BLM (Homo sapiens) (UniProt P54132). As to the kind of experiment: qHTS Validation Assay for Inhibitors of Bloom's syndrome helicase (BLM) (AID 2364). The procedure, abridged: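 BLM 50 nM in 25 mM Tris-HCl pH 8.0, 5 mM NaCl, 2 mM MgCl2, 1 mM DTT, 0.01% Tween-20, 2.5 ug/ml poly(dI-dC); 15 min cpd preinc, RT. Start: 200 nM forked DNA + 2 mM ATP (final). TAMRA read, 2 reads 2 h apart.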

Assay [5] in a line: High Content Imaging Cell-Based qHTS for Inhibitors of the mTORC1 Signaling Pathway in MEF Cells (AID 2667).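 Note: Tsc2-/- p53-/- MEFs stably re-expressing wild-type Tsc2 exposed 24 h; series mostly up to about 38 µM.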 The procedure, abridged:
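Fixed-cell imaging of phospho-S6 (Ser235/236, Alexa-488) after 24 hrs of compound treatment at 37 degree Celsius. Signal was normalized to Hoechst, and thresholds from the highest and lowest wells split cells into % active versus % non-active.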

Assay [6] is described as follows: Cytometry Cell-Based qHTS for Inhibitors of the mTORC1 Signaling Pathway in MEF cells (AID 2668).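 Note: Tsc2-/- p53-/- mouse embryonic fibroblasts stably re-expressing wild-type Tsc2; percent cells positive for phospho-rpS6 Ser235/236 relative to propidium iodide stain; series mostly up to about 38 µM.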 The procedure, abridged: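 MEFs (Tsc2-/-, p53-/- stably expressing WT Tsc2) treated 24 h at 37 degree Celsius, fixed, stained with Alexa-488 anti-phospho-rpS6 Ser235/236 and propidium iodide; Acumen laser scanning. Reported as % positive cells, phospho-S6 normalized to PI.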

The nature of assay [7]: Validation screen for small molecules that induce DNA re-replication in MCF 10A normal breast cells (AID 463097). Note: nearly all actives have a fitted effect of over 60% in size. The procedure, abridged:
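MCF 10A cells exposed to compound 48 hr at 37 C, 5% CO2, then Hoechst-stained 40 min. Laser-scanning imaging of nuclear DNA content (405 nm ex, 500-530 nm em); re-replication scored as rise in nuclei with elevated fluorescence intensity.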

Assay [8] has as its target Ubiquitin carboxyl-terminal hydrolase 2 (Homo sapiens) (UniProt O75604). The assay is described as follows: qHTS Validation Assay for Inhibitors of Ubiquitin-specific Protease USP2a Using CHOP2 as the Reporter (AID 463106). The procedure, abridged:
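Inhibition is expressed relative to NEM as the full-inhibition control, with concentration-response curves classed by fit quality, magnitude and activity. Enzyme (USP2 core, 10nM) meets 25nM Ub-CHOP2 after compound preincubation; readings are taken at 60min.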

The target in assay [9] is Tumor susceptibility gene 101 protein (Homo sapiens) (UniProt Q99816). The assay is described as follows: qHTS Validation Assay for Iinhibitors of HIV-1 Budding by Blocking the Interaction of PTAP/TSG101 (AID 485342; calls by dose curve). The procedure, abridged: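 Tsg101 binding domain (10 uM) with FITC-labeled PTAP peptide (50 nM) in HEPES pH 7.5 buffer, 20 min at r.t. with compounds. Binding measured by fluorescence polarization.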

Assay [10] deals with Beta-2 adrenergic receptor (Homo sapiens) (UniProt P07550). As to the kind of experiment: qHTS validation assay of beta-arrestin-biased ligands of beta2-adrenergic receptor (AID 485366). The procedure, abridged: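 Agonism was measured as beta-arrestin recruitment to recombinant beta2-AR, releasing tTA to drive luciferase. Cells were exposed for 18 hr at 37 degrees C to a series up to 46 microM. %Activity from corrected luminescence gave concentration-response curves.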

Assay [11] addresses ATP-dependent 6-phosphofructokinase (Trypanosoma brucei brucei) (UniProt O15648). The assay is described as follows: qHTS Validation Assay to Find Inhibitors of T. brucei phosphofructokinase (AID 485368). Summed up: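 ADP-Glo luminescence, two-step: residual ATP depleted, then ADP converted to ATP for luciferase. Enzyme 1.25 nM, F6P 0.5 mM, ATP 0.1 mM, pH 8.0 TEA buffer, 45 min RT. Curves fitted and classed by quality and efficacy.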

The nature of assay [12]: Quantitative high throughput screen for delayed death inhibitors of the malarial parasite plastid, 96 hour incubation (AID 488745). Note: nearly all actives have a fitted effect of over 70% in size. Note: potency is the fitted concentration of half-maximal effect. Summed up: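 Two-generation (96 h) exposure of luciferase-reporter P. falciparum in erythrocytes, 2% hematocrit, 0.1% parasitemia final, 37 C, 5% CO2, RPMI 1640 with 0.5% Albumax. Growth inhibition scored by reduced luminescence.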
Assay [13] in a line: Quantitative high throughput screen for delayed death inhibitors of the malarial parasite plastid, 48 hour incubation (AID 488752). Note: nearly all actives have a fitted effect of over 65% in size. Note: potency is the fitted concentration of half-maximal effect. Summed up: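 Cultures: infected erythrocytes at final 2% hematocrit and 0.1% parasitemia in Albumax-supplemented RPMI. Parasites express integrated firefly luciferase. Incubation with compound lasts 48 h before luminescent detection of remaining reporter activity.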

The target of assay [14] is Thioredoxin reductase 1, cytoplasmic (Rattus norvegicus) (UniProt O89049). The assay is described as follows: qHTS Assay for Substrates of Mammalian Selenoprotein Thioredoxin Reductase 1 (TrxR1) (AID 488772).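 Note: series mostly up to about 57 µM; a drop in NADPH fluorescence below the no-compound background marks a TrxR1 substrate.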 Summed up: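 In this dual-purpose format, potential substrates are identified from the first fluorescence read after selenite addition, not from the 8-minute delta. Rat enzyme is preincubated with NADPH and then with compound at ~22 deg C.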

The target is the same in assay [15]. As to the kind of experiment: qHTS Assay for Inhibitors of Mammalian Selenoprotein Thioredoxin Reductase 1 (TrxR1) (AID 488773).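 Note: drop in NADPH fluorescence over an 8 min run after selenite addition; series mostly up to about 57 µM; nearly all actives have a fitted effect of over 40% in size.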 The settings on record: Potency: inhibition. The procedure, abridged: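 Inhibition is scored from the loss of NADPH fluorescence between first and last reads of an 8-min kinetic run. Selenite (400 uM) was the substrate, added after 15 min compound preincubation at room temperature.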

Assay [16] concerns the target Flap endonuclease 1 (Homo sapiens) (UniProt P39748). As to the kind of experiment: qHTS Validation Assay for the Inhibitors of Human Flap endonuclease 1 (FEN1) (AID 488816). Summed up:
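Steps: add FEN1 (10 nM reagent) or buffer only; pin compounds; hold 15 min at room temperature; start with substrate, 50 nM final; read at 0 and 15 min; correct, normalize and fit a four-parameter Hill curve.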

Assay [17] concerns the target M-phase phosphoprotein 8 (Homo sapiens) (UniProt Q99549). The assay is described as follows: qHTS Validation Assay for Inhibitors for MPP8 Chromodomain Interactions with Methylated Histone Tails (AID 488949). Note: top concentration of the series differs between compounds; nearly all actives have a fitted effect of over 55% in size. The procedure, abridged: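 MPP8 (50 nM) was pre-bound to 50 nM biotinylated H3(1-18)K9me3 peptide in PBS pH 7.4 with 0.01% Tween-20. Compounds were then added for 30 min at room temperature, and complex disruption was read by AlphaScreen with streptavidin donor and nickel-chelate acceptor beads.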

Assay [18] in a line: Cytometric Cell-Based qHTS for Inhibitors of the mTORC1 Signaling Pathway in MEF (Tsc2-/-, p53-/-) Cells (AID 2660).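 Note: Tsc2 and p53 null MEFs carrying empty vector with compound for 24 h; percent of cells above a phospho-rpS6 to PI ratio cutoff in each well; series mostly up to about 38 µM.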 Summed up:
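Immunofluorescence qHTS of rpS6 Ser235/236 phosphorylation: MEFs (Tsc2-/-, p53-/-) treated 24 h, 37 C, in DMEM + 10% FBS. Alexa-488 signal normalized to PI count, referenced to rapamycin (7.5 nM) and DMSO; PI cell number recorded for viability.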

Assay [19] is described as follows: High Content Imaging Cell-Based qHTS for Inhibitors of the mTORC1 Signaling Pathway in MEF (Tsc2-/-, p53-/-) Cells (AID 2666).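 Note: percent of cells scored positive for phospho-rpS6 Ser235/236 immunostaining by imaging.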 Summed up: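 Inhibition of rpS6 phosphorylation is measured by immunofluorescence imaging in empty-vector Tsc2-/-, p53-/- mouse embryonic fibroblasts after 24 hrs compound exposure at 37 degree Celsius. Results are reported as % positive cells per well.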

Sequence of Ubiquitin carboxyl-terminal hydrolase 2 (Homo sapiens) (O75604 whole entry, looked up): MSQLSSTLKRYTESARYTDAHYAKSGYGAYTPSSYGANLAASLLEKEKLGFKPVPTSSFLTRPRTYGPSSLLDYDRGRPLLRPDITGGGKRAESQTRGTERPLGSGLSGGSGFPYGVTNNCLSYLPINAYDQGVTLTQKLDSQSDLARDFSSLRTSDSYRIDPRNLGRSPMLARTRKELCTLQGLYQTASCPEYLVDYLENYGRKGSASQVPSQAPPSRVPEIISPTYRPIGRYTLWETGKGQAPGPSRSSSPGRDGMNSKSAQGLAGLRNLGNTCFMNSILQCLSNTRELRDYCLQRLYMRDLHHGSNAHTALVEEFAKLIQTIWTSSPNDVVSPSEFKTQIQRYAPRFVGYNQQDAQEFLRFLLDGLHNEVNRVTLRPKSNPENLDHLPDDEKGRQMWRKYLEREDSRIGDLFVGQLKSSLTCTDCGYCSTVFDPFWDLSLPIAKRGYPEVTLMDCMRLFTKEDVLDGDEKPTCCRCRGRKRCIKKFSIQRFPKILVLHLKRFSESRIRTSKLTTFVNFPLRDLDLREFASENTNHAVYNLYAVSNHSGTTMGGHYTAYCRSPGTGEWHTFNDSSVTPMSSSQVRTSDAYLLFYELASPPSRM
Sequence of Thioredoxin reductase 1, cytoplasmic (Rattus norvegicus) (O89049 whole entry, looked up): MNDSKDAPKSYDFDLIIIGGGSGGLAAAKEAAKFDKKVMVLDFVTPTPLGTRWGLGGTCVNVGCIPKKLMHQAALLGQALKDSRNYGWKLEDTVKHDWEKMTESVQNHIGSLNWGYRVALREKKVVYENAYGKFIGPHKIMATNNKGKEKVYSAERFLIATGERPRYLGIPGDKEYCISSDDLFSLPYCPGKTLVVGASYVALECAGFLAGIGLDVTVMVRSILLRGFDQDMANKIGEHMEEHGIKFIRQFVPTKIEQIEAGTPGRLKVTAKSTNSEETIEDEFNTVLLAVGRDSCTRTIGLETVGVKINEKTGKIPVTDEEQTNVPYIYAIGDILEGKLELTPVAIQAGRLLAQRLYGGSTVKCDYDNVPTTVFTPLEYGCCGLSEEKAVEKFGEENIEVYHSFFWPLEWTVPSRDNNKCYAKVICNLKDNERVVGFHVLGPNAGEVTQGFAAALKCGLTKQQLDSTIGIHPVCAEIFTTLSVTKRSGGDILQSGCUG
Sequence of Flap endonuclease 1 (Homo sapiens) (P39748 whole entry, looked up): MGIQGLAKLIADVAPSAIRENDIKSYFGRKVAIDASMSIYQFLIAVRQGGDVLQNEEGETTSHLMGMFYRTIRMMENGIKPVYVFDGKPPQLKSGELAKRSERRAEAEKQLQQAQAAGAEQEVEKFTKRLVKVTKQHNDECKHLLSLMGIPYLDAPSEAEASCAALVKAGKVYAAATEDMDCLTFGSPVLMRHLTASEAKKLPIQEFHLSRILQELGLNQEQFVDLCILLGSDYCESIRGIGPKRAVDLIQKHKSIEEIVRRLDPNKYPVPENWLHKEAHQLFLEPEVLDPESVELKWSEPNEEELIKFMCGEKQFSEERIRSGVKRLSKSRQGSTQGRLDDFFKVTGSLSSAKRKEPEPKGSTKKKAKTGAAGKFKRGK
Sequence of RecQ-like DNA helicase BLM (Homo sapiens) (P54132 whole entry, looked up): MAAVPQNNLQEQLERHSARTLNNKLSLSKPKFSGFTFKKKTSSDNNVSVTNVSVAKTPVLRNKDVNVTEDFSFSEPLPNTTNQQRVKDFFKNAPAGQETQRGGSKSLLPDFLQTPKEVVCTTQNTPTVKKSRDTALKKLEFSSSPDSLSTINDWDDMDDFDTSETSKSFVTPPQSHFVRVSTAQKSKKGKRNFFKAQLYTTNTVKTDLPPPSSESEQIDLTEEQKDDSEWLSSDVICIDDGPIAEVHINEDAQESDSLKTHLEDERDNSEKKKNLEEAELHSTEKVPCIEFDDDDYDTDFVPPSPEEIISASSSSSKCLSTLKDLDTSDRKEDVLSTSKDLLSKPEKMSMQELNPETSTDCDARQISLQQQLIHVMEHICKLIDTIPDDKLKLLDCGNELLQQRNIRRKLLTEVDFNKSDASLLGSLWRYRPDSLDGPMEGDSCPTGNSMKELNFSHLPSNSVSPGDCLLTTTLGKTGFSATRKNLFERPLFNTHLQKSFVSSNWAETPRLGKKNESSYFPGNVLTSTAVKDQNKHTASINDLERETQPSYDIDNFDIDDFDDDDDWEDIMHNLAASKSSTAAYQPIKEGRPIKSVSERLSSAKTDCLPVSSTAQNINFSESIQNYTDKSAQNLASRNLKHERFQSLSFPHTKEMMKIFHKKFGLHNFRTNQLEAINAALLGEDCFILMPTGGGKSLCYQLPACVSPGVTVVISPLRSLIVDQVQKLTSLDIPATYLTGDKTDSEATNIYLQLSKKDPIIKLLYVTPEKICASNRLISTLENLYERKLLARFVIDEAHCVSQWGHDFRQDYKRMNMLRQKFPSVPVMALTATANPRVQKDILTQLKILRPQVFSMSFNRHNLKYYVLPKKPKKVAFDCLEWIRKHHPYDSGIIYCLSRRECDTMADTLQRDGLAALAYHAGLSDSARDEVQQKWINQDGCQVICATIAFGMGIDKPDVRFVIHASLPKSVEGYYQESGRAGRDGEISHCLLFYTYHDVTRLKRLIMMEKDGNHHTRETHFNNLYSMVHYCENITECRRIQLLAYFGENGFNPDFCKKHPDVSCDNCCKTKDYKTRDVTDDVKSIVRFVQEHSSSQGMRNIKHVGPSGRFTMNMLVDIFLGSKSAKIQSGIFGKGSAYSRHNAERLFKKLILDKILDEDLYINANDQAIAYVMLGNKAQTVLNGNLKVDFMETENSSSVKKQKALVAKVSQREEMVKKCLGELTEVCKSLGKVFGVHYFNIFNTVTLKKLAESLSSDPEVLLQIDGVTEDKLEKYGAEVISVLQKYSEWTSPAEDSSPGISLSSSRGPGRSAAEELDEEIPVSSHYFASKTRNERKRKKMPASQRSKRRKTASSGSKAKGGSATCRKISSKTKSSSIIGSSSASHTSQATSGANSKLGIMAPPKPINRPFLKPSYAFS
Sequence of ATP-dependent DNA helicase Q1 (Homo sapiens) (P46063 whole entry, looked up): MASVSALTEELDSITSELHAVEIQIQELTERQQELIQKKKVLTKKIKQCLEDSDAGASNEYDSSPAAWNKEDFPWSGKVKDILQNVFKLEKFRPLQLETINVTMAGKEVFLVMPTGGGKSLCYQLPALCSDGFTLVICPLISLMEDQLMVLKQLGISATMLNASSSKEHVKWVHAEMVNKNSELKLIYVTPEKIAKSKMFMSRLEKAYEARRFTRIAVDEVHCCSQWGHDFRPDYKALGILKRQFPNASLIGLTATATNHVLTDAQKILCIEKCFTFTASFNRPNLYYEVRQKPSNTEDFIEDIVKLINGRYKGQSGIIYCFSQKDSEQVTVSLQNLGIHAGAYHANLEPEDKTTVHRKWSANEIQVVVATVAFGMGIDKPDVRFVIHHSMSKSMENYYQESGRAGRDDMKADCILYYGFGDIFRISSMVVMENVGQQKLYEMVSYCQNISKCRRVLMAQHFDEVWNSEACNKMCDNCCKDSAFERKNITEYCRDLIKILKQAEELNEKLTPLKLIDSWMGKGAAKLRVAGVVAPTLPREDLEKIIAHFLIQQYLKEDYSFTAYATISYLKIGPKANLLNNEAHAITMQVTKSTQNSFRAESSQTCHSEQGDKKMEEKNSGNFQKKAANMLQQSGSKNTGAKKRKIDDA
Sequence of Beta-2 adrenergic receptor (Homo sapiens) (P07550 whole entry, looked up): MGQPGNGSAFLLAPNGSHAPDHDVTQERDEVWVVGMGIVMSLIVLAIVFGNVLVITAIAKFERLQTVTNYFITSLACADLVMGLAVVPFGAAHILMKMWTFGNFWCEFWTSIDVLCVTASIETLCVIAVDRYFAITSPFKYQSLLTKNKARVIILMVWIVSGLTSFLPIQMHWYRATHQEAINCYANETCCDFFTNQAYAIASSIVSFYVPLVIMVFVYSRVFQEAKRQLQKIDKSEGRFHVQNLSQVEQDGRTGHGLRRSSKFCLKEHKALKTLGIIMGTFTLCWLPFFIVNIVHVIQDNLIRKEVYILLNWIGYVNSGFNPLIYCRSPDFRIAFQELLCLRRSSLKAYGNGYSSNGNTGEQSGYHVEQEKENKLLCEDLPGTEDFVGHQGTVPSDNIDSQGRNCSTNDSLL
Sequence of M-phase phosphoprotein 8 (Homo sapiens) (Q99549 whole entry, looked up): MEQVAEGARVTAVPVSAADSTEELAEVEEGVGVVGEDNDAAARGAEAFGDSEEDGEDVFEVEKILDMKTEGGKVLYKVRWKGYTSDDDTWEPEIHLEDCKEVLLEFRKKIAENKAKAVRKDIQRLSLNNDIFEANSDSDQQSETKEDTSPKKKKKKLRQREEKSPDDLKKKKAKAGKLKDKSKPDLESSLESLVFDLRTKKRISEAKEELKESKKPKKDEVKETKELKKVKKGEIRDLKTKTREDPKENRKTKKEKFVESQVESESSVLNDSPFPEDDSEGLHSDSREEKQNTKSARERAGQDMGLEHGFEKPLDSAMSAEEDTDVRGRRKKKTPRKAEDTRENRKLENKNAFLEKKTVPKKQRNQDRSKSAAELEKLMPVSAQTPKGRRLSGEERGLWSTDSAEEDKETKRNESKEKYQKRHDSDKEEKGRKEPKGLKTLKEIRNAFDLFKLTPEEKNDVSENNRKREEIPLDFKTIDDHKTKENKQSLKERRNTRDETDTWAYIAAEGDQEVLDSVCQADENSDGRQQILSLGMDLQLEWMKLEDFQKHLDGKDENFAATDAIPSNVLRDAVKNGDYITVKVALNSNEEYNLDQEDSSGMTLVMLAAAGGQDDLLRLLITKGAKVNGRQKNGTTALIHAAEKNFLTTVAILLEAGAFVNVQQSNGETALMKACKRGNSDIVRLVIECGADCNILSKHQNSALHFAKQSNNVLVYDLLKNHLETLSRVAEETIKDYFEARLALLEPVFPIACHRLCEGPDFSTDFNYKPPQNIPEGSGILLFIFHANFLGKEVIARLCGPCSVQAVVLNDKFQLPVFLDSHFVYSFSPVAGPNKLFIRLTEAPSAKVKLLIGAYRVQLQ

In the case of `CS(=O)(=O)OCCCCOS(C)(=O)=O`, the compound was classed as inactive in [1].
Turning to `CCCCC(CC)COC(=O)C(C#N)=C(c1ccccc1)c1ccccc1` (stereo unspecified), in assay [1], the compound was called inactive.
Turning to `NCCCCNCCCN`, the Potency result in assay [2], in assay [3], in [4], in assay [5], in [6] and in assay [7] was “inactive” each time. Also, the Potency entry in assay [11], in assay [12], in [13], in assay [15], in assay [16] and in [17] was “inactive” throughout. The compound was called inactive in assay [8], in assay [9], in assay [10] and in assay [14].
Regarding `c1ccc2[nH]c(-c3cscn3)nc2c1`, the compound was classed as inactive in assay [1].
Consider `CC1(C)NC(=O)N(c2ccc([N+](=O)[O-])c(C(F)(F)F)c2)C1=O`, for which the Potency result in assay [2], in assay [3], in [4], in [18], in assay [19] and in assay [5] was “inactive” throughout. Also, the Potency result in [6], in [7], in [11], in assay [12], in assay [13] and in [15] was “inactive” throughout. Moreover, the Potency result in assay [16] and in assay [17] was “inactive” in each case. For the same compound, the compound was classed as inactive in [8], in assay [9], in assay [10] and in assay [14].
On to `O=C(CCc1ccc(O)cc1)c1c(O)cc(O)cc1O`, for which the Potency entry in assay [2], in assay [3], in assay [4], in [18], in assay [19] and in assay [5] was “inactive” in each case. In addition, the Potency entry in [6], in assay [7], in assay [11], in [12], in assay [13] and in assay [16] was “inactive” in each case. Besides, the Potency entry in assay [17] is “inactive”. For the same compound, the call in assay [8], in [9], in [10] and in assay [14] was inactive.
As for `O=C(NCC1CCCCN1)c1cc(OCC(F)(F)F)ccc1OCC(F)(F)F` (stereo unspecified), the Potency result in assay [2], in assay [3], in assay [4], in assay [7], in [12] and in [13] was “inactive” each time. In addition, the Potency entry in assay [17] was “inactive”.
Turning to `NS(=O)(=O)c1cc(C(=O)O)c(NCc2ccco2)cc1Cl`, the outcome in assay [1] was inactive.
For the compound `NC(=NCc1ccccc1)NC(=O)c1nc(Cl)c(N)nc1N`, the Potency result in [2], in assay [3], in assay [4], in [18], in [19] and in assay [5] was “inactive” each time. The Potency result in assay [6], in [11], in assay [15] and in [17] was “inactive” each time. Besides, the call in [8], in assay [9], in [10] and in [14] was inactive. Moreover, the Potency was 2620 nM (active) in [12] and 2940 nM (active) in assay [13].
In the case of `C[C@@H](N)C1CCC(C(=O)Nc2ccncc2)CC1` (stereo partly specified), the Potency entry in assay [2], in assay [3], in [4], in [18], in assay [19] and in assay [5] was “inactive” in each case. Also, the Potency result in assay [6], in assay [7], in assay [12], in assay [13], in assay [15] and in [16] was “inactive” each time. Also, the Potency entry in [17] was “inactive”. Further, the compound was classed as inactive in [8], in [9], in [10] and in assay [14].
As to `COC(=O)[C@H](Cc1ccccc1)NC(=O)[C@@H](N)CC(=O)O` (H-Asp-Phe-OMe), the outcome in assay [1] was inactive.
`COc1ccccc1N1CCN(CCN(C(=O)C2CCCCC2)c2ccccn2)CC1`: the Potency entry in [2], in assay [3], in [18], in assay [19], in assay [5] and in [6] was “inactive” in each case. Besides, the Potency entry in [7], in assay [11], in [12], in assay [13], in assay [15] and in assay [16] was “inactive” in each case. Further, the Potency result in [17] is “inactive”. Moreover, the result in assay [8], in assay [9], in assay [10] and in assay [14] was inactive.
For `Nc1ccc(S(N)(=O)=O)cc1`, the call in assay [1] was inactive.
For the compound `COc1cc2nc(N3CCN(C(=O)C4CCCO4)CC3)nc(N)c2cc1OC` (stereo unspecified), the Potency entry in [2], in [3], in assay [4], in [18], in assay [19] and in assay [5] was “inactive” in each case. Further, the Potency entry in assay [6], in [7], in [11], in assay [13], in assay [15] and in assay [16] was “inactive” each time. In assay [17], the Potency result is “inactive”. Further, the compound was classed as inactive in assay [8], in assay [9], in assay [10] and in [14].
